Test results published in PubChem BioAssay (NCATS).
Several values for one entry are separate records, joined by “and”; a condition that tells them apart may be missing. Equal values may be shown once. Records with an inconclusive call do not appear. Entries that show only a call come without a potency. Activity calls are given as the source filed them. Unless noted, calls follow the shape of the dose curve; as a rule, active = well fitted inhibition curve with a large enough effect; inconclusive = small, poorly fitted or top-dose-only effect; inactive = no such curve, though single readings can be large or run the other way.

target: Cytochrome P450 2D6 (Homo sapiens) (UniProt P10635); experiment: qHTS Assay for Inhibitors and Substrates of Cytochrome P450 2D6 (AID 891); conditions: recombinant CYP2D6, luciferin-ME EGE luminescence; series mostly up to 57.1 µM; also: nearly all actives have a fitted effect of over 60% in size
Sequence (P10635 whole entry, looked up): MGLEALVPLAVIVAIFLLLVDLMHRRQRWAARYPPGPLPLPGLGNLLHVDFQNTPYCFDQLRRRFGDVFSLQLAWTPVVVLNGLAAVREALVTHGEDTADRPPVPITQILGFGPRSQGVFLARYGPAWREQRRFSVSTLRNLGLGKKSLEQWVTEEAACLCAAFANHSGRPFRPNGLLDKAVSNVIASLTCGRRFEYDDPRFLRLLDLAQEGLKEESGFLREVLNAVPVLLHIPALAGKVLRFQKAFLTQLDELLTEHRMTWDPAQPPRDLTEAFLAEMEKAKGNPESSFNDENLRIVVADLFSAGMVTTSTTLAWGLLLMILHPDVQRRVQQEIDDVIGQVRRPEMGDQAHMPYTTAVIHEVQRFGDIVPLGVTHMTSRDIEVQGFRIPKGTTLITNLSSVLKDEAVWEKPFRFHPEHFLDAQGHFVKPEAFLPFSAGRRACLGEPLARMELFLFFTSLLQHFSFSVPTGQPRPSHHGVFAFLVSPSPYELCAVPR
How it was run: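 Luminescent read-out of luciferin formed by 5 nM human CYP2D6 demethylating 30 uM Luciferin-ME EGE (Km level) over 60 min at room temperature after NADPH regeneration addition. Data normalized to full inhibition by 1.43 uM quinidine.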
Potency is read from the fitted curve at half-maximal effect.

| Compound | Potency |
| --- | --- |
| CCN(c1ccccc1)c1cc(NC)[n+](C)c(C)n1 | 3.98 µM (active) |
| Cc1ccc(N(CC2=NCCN2)c2cccc(O)c2)cc1 | 3.16 µM (active) and 794 nM (active) |
| NNCCc1ccccc1 | 6.31 µM (active) and 2.51 µM (active) |
| COc1ccc2nc(S(=O)Cc3ncc(C)c(OC)c3C)[nH]c2c1 (stereo not drawn) | inactive |
| O=C1CCc2cc(OCCCCc3nnnn3C3CCCCC3)ccc2N1 | inactive |
| Cc1oncc1C(=O)Nc1ccc(C(F)(F)F)cc1 | inactive |

tested on: not listed separately; experiment: qHTS Assay for Identification of Small Molecule Antagonists for NFkB Signaling Pathway (AID 895; active = well fitted inhibition curve with a large enough effect in the signal ratio, with a control signal flat, not every such curve was filed as active; the % refers to the signal ratio); conditions: NFkB beta-lactamase reporter cells, FRET ratio 460/530, stimulated with 10 pM TNF alpha; series mostly up to 38.3 µM
How it was run: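 NFkB-bla ME-180 cervical carcinoma cells with beta-lactamase reporter under NFkB response element; compounds added, then TNF alpha at 10 pM final (EC50), 5 h at 37 C. LiveBLAzer substrate 2 h, room temperature; emission 460/530 nm at 405 nm excitation.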

| Compound | Potency |
| --- | --- |
| C[C@]12CCC(=O)C=C1CC[C@@H]1[C@@H]2[C@@H](O)C[C@@]2(C)[C@H]1CC[C@]2(O)C(=O)CO | 0.0141 µM (active) |
| Nc1ccc(S(=O)(=O)Nc2ccnn2-c2ccccc2)cc1 | 7.08 µM (active) |
| CCOC(=O)N1CCC(=C2c3ccc(Cl)cc3CCc3cccnc32)CC1 | inactive |
| CCCCNc1cc(C(=O)O)cc(S(N)(=O)=O)c1Oc1ccccc1 | inactive |
| Cc1oncc1C(=O)Nc1ccc(C(F)(F)F)cc1 | inactive |
| Cc1cnc(NC(=O)C2=C(O)c3ccccc3S(=O)(=O)N2C)s1 | inactive |

target: Cytochrome P450 2C19 (Homo sapiens) (UniProt P33261); experiment: qHTS Assay for Inhibitors and Substrates of Cytochrome P450 2C19 (AID 899); conditions: recombinant CYP2C19, luciferin-H EGE luminescence; series mostly up to 57.1 µM; also: nearly all actives have a fitted effect of over 60% in size
Sequence (P33261 whole entry, looked up): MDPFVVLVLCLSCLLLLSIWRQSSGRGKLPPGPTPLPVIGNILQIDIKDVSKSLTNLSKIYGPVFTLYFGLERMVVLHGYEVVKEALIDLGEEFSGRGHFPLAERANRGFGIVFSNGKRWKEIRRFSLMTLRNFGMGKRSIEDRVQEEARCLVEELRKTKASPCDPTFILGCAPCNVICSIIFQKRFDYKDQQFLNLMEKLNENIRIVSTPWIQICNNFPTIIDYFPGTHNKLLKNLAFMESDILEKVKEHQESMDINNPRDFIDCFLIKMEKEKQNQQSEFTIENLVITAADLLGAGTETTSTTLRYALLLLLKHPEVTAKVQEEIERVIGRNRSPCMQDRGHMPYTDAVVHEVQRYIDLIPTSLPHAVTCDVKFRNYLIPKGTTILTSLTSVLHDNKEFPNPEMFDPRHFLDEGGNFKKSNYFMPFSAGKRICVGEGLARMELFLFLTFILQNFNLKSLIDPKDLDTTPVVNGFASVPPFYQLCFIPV
How it was run: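 In 50mM KPO4, the reaction held 5nM enzyme and KM-level (10uM) Luciferin-H EGE; it ran 60 min at 37C after NADPH regeneration and a 10 min compound preincubation. Luminescence values were scaled to 57uM ketoconazole as complete inhibition.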

| Compound | Potency |
| --- | --- |
| Clc1cccc(Cl)c1NC1=NCCN1 | 5.01 µM (active) |
| Nc1ccc(S(=O)(=O)Nc2ccnn2-c2ccccc2)cc1 | inactive |
| NNCCc1ccccc1 | 794 nM (active) and 316 nM (active) |
| Cc1ccc2c(c1)C(=O)[C@@]1(O)CCN(c3ccccc3)C1=N2 | 7.94 µM (active) |
| O=C1CCc2cc(OCCCCc3nnnn3C3CCCCC3)ccc2N1 | inactive |
| Cc1oncc1C(=O)Nc1ccc(C(F)(F)F)cc1 | inactive |
